The nature of assay [1]: rapamycin-like changes in RPL19A-GFP expression – cell-based, S. cerevisiae, multiplex flow cytometry, primary screen (AID 1862; in the data active = percent of DMSO control GFP below about 86%;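 also: lower values mimic rapamycin by blocking the RPL19A rise seen in DMSO cells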). The settings on record: S. cerevisiae RPL19A-GFP strain, flow cytometry fluorescence, 3 h; at 10 µM; stronger effect = lower value. In general terms: In flow cytometry, cells or beads pass a laser one at a time.
A short description of assay [2]: TOR pathway GLN3 branch reporter MEP2-GFP changes – S. cerevisiae, multiplex flow cytometry, primary screen (AID 1867;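 active = GFP response, as percent of the DMSO control, above the screen-wide mean plus 3 SD, about 139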;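 also: median GFP channel fluorescence of barcode-gated MEP2-GFP cells measured by flow cytometry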). The settings on record: S. cerevisiae MEP2-GFP strain, 3 h, at 10 µM, stronger effect = higher value, 100% means same as DMSO wells.
Assay [3] is described as follows: TOR pathway RTG branch CIT2 reporter changes – S. cerevisiae, GFP fusion, multiplex flow cytometry, primary screen (AID 1870;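 active = percent response above a set limit, the screen-wide mean plus 3 SD, cut at about 130% in these data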;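 also: barcoded CIT2-GFP strain pooled with four other GFP strains with rapamycin as positive control; median GFP fluorescence per well over plate mean of DMSO wells so 100% = DMSO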). The settings on record: S. cerevisiae CIT2-GFP expression, 3 h, at 10 µM, stronger effect = higher value.
Assay [4] is described as follows: TOR pathway LAP4-GFP level changes – S. cerevisiae, multiplex flow cytometry, primary screen (AID 1873;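 active = GFP signal, as percent of the solvent control, above the screen mean plus 3 SD, about 149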). The settings on record: S. cerevisiae LAP4-GFP expression, 3 h, at 10 µM, stronger effect = higher value.
Assay [5] in a line: yeast AGP1-GFP level changes, GLN3 branch – cell-based, multiplex flow cytometry, S. cerevisiae, primary screen (AID 1887;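 active = GFP signal above the screen-wide mean plus 3 SD, that is over about 124.5% of the solvent control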;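 also: AGP1-GFP fusion strain of S. cerevisiae within a five-strain barcoded multiplex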). The settings on record: 3 h, at 10 µM, stronger effect = higher value.
Assay [6] is described as follows: reduced mouse 2C T cell binding to pMHC/ICAM-1 vesicles – MLPCN validation set, flow cytometry, LFA-1/ICAM-1 modulator project, pilot screen (AID 2523;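 active = response below a set limit, under 55% cells CD8-positive and vesicle-bound, and CD8 cells' 90th-percentile brightness under 279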;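 as to vesicle binding response: mean PE anti-B7-1 fluorescence of CD8+ cells relative to row control; 100% = QL9-loaded vesicles with DMSO vehicle in the same plate row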). The settings on record: 2C mouse CD8+ T cells, at 7 µM, stronger effect = lower value; double positive events: measured here: CD8+/vesicle+ event percentage.
In assay [7] the target is Integrin beta-1 (Homo sapiens) + Integrin alpha-4 (Homo sapiens) (UniProt P13612+P05556). The assay is described as follows: alpha4beta1 integrin LIBS antibody binding reduction – U937 cells, HUTS-21 mAb, flow cytometry, validation set, VLA-4 allosteric modulator project, pilot screen (AID 2674;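 active = inhibition above 50%, about 3 SD of the validation set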;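 also: antibody binding induced by the VLA-4 ligand LDV present at three times its Kd; 0% = LDV ligand with antibody and no compound and 100% = antibody without LDV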). The settings on record: HUTS-21 LIBS mAb binding, at 6.7 µM, stronger effect = higher value, binding induced by LDV ligand.
Chain of Integrin beta-1 (Homo sapiens) + Integrin alpha-4 (Homo sapiens) (P05556 whole entry, looked up): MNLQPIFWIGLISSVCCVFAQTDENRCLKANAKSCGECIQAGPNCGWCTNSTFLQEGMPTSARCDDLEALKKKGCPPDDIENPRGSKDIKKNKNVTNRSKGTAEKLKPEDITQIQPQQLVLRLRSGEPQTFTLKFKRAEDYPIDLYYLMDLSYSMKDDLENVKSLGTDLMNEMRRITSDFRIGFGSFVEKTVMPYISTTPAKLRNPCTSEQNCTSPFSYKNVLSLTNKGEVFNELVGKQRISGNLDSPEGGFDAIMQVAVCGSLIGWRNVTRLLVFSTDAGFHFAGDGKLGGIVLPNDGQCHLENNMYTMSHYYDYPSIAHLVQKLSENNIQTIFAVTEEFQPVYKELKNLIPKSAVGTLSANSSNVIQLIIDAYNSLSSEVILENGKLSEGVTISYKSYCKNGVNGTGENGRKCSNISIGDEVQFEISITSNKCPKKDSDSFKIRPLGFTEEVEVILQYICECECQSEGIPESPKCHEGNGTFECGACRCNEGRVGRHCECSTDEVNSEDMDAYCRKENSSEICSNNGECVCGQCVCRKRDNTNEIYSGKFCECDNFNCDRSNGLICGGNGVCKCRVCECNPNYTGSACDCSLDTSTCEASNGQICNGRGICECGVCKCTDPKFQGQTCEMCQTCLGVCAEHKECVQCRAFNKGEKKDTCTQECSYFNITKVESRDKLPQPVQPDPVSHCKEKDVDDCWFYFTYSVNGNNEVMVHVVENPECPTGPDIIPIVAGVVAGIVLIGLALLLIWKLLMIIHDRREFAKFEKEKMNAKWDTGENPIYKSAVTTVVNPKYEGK
Chain of Integrin beta-1 (Homo sapiens) + Integrin alpha-4 (Homo sapiens) (P13612 whole entry, looked up): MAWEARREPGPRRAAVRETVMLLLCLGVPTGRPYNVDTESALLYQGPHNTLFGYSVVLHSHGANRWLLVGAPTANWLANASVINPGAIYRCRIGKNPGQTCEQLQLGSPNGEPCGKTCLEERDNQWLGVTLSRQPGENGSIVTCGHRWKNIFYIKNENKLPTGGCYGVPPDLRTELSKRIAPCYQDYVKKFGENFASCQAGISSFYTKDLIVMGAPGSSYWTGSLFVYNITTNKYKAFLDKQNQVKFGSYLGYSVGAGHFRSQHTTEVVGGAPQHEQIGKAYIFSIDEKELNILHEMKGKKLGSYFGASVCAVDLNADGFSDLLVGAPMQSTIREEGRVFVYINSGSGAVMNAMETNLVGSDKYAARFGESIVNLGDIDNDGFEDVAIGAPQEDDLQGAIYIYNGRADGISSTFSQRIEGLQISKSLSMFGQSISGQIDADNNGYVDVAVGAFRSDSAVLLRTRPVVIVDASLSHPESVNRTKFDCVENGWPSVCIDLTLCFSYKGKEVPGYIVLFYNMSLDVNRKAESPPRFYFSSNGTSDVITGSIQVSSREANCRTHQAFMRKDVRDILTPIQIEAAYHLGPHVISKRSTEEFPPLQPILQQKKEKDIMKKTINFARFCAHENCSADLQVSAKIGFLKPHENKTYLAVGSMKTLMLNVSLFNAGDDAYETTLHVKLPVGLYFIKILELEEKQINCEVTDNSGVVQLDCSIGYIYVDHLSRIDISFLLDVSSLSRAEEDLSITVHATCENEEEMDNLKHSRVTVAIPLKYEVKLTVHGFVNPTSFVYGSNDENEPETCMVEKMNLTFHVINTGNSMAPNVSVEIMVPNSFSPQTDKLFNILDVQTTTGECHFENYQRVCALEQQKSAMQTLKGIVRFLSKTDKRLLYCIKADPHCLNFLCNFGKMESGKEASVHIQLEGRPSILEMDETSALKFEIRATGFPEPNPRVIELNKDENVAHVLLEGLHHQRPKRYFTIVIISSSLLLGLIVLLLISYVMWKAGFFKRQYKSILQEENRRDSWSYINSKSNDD

Assay [8] is described as follows: calorie-restriction mimetic ROS inhibitors, yeast – validation compound set, pilot screen (AID 2706;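 active = superoxide response below 65% of plate, a cut near 3 SD across the whole screen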;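 also: yeast exposed to compound for one week at 30 degrees C before staining; 100% = mean of all compound wells on the same plate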). The settings on record: S. cerevisiae aging, superoxide DHE fluorescence; at 10 µM; stronger effect = lower value.
Assay [9] addresses Beta-adrenergic receptor kinase 1 (Homo sapiens) (UniProt P25098). The assay is described as follows: GRK2 binders displacing RNA aptamer, biochemical, validation, human GRK2, bead flow cytometry (AID 488806;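 active = aptamer binding inhibition above 30%, about 3 SD of noise from non-fluorescent compounds; inactive = inhibition at or below 30%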). The settings on record: bead-bound GRK2, FAM-aptamer displacement, at 10 µM, stronger effect = higher value.
The target in assay [10] is Beta-2 adrenergic receptor (Homo sapiens) (UniProt P07550). The assay is described as follows: agonist-induced loss of surface beta2AR – cell-based, FAP fluorogen, flow cytometry, validation set, pilot screen (AID 504459;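 active = percent response above 42, roughly 3 SD of non-fluorescent test compounds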;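 also: agonist-driven loss of surface beta2AR via internalization measured by FAP dye flow cytometry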). The settings on record: Am2.2-beta2AR cells, at 10 µM, stronger effect = higher value.
Chain of Beta-2 adrenergic receptor (Homo sapiens) (P07550 whole entry, looked up): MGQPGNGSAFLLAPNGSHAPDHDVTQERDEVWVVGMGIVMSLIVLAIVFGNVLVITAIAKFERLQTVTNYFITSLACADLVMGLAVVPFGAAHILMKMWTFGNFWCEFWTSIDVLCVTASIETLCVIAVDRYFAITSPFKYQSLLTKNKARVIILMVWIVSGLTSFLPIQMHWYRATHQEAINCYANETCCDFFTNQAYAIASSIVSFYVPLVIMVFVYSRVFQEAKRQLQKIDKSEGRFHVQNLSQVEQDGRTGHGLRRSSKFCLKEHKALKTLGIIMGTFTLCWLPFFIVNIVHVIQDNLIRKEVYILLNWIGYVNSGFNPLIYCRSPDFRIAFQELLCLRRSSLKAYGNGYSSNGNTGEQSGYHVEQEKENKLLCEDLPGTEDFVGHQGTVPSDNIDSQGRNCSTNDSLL
In assay [11] the target is AP-2 complex subunit beta (Homo sapiens) (UniProt P63010). Nature of the assay: beta-arrestin/AP2 interaction blockers – biochemical, validation set, GST-AP2 beads, flow cytometry, pilot screen (AID 504541;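 active = inhibition above 54%, about 3 SD of non-fluorescent compounds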;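 also: AP2 carries R879A mutation and is captured from E. coli lysate; bead-bound FITC arrestin peptide fluorescence measuring arrestin peptide binding to AP2; 0% = DMSO wells and 100% = excess unlabeled arrestin peptide control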). The settings on record: FITC arrestin peptide, at 10 µM, stronger effect = higher value, AP2 beta2 appendage fragment, R879A mutant.
Chain of AP-2 complex subunit beta (Homo sapiens) (P63010 whole entry, looked up, the tested form may be a part, one chain of several): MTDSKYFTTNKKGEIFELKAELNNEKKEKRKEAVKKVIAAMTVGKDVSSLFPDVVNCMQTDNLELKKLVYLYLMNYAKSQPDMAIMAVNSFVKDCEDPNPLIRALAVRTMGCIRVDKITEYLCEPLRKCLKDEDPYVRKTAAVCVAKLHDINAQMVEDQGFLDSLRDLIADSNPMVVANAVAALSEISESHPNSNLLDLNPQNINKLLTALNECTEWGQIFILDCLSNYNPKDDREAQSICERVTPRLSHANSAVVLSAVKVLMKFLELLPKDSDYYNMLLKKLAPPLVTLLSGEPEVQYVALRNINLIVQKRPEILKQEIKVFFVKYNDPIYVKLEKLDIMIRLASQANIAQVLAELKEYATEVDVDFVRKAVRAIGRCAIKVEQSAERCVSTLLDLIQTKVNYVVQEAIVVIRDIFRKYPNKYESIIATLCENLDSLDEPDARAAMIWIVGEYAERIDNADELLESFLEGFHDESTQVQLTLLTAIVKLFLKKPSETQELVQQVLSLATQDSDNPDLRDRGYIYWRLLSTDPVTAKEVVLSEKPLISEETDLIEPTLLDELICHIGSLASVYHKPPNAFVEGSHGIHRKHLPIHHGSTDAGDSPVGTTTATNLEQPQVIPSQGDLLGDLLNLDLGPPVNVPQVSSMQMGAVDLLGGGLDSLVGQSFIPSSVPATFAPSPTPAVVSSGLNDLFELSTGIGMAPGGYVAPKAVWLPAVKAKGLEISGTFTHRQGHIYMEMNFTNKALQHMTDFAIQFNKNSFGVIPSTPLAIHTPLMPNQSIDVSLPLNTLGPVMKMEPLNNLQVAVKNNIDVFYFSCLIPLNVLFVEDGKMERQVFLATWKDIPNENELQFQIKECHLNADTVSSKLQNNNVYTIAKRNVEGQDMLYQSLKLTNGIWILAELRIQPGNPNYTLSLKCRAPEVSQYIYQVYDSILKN
Assay [12] is described as follows: cytosolic pH regulators acting via V-ATPase – S. cerevisiae, pHLuorin, HTS validation (AID 504600; in the data active = response above about 15%;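 also: plate controls were DMSO for no effect and reference compound for full effect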). The settings on record: V-ATPase proton transport, at 10 µM, stronger effect = higher value.
For assay [13], the system named is anti-desmoglein-3 scFv antibody binding to human DSG3. The assay is described as follows: blockers of pathogenic pemphigus antibody–desmoglein-3 binding – biochemical, validation compound set, bead-based, flow cytometry, pilot screen (AID 588368;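 active = binding below the plate cutoff, the plate median minus 3 SD, with a reading above zero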;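 also: signal is the median channel fluorescence of bead-bound GFP antibody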). The settings on record: Protein G beads, DSG3-Fc, scFv-GFP binding, at 10 µM, stronger effect = lower value.
Assay [14] can be described thus: Nile Red efflux blockade in pump-expressing yeast – validation compound set, multiplex, phenotypic, pilot screen (AID 588506;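 active = efflux inhibition above 0.42, the validation set average plus 4 SD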;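 also: Nile Red retained in cells so higher fluorescence means more efflux inhibition; 0 = negative control wells and 1 = enniatin B 25 µM full block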). The settings on record: S. cerevisiae pump-expressing triplex, Nile Red efflux flow cytometry; at 10 µM; stronger effect = higher value; the pumps come from Candida albicans.
Assay [15] deals with ATP-binding cassette sub-family B member 6 (Homo sapiens) (UniProt Q9NP58). The assay is described as follows: blockers of ABCB6-driven porphyrin uptake – K562-ABCB6 cells, flow cytometry, validation set, pilot screen (AID 588550;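 active = inhibition above the screen-wide mean plus 3 SD, about 51%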;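 also: 0% = DMSO wells and 100% = benzethonium chloride 70 µM positive control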). The settings on record: K562-ABCB6 porphyrin accumulation, 1 h, at 10 µM, stronger effect = higher value.
Chain of ATP-binding cassette sub-family B member 6 (Homo sapiens) (Q9NP58 whole entry, looked up): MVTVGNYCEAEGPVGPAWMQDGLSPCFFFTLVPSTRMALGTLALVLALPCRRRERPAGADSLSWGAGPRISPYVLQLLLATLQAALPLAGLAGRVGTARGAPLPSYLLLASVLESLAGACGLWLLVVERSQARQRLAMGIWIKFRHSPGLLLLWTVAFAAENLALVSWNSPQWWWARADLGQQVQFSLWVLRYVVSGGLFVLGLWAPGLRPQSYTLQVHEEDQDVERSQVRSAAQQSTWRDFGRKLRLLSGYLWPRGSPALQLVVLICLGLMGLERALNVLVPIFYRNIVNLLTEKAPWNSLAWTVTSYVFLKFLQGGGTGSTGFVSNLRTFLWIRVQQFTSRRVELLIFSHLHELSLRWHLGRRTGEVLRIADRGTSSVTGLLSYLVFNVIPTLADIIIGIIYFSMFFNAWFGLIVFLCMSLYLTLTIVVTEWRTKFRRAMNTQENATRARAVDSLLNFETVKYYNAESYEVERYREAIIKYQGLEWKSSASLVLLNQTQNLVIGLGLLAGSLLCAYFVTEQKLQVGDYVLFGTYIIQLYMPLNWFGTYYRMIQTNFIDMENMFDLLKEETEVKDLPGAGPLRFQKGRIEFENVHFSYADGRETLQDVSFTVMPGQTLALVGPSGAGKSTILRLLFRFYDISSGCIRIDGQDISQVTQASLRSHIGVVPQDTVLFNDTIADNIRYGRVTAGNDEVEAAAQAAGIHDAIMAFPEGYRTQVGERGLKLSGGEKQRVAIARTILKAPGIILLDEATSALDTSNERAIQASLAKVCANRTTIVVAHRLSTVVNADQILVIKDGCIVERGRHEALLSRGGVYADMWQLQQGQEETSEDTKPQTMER
A short description of assay [16]: AML differentiation inducers, ER-HoxA9 marrow cells – cell-based, GFP/MAC1 double positive, flow cytometry, validation set, primary screen (AID 588685).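 Also: compound exposure lasts four days before antibody staining and flow analysis; 0% = DMSO wells and 100% = 5 µM fulvestrant positive control.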 The settings on record: stronger effect = higher value, normalized: vehicle 0, fulvestrant 100.

Inconclusive results are not listed. Active and inactive are the calls of the source.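 The calls were made as follows, unless noted: active = differentiation response of at least 50%, scaled between solvent and reference control, from cells with both markers; inactive = the rest.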

Chain of Beta-adrenergic receptor kinase 1 (Homo sapiens) (P25098 whole entry, looked up): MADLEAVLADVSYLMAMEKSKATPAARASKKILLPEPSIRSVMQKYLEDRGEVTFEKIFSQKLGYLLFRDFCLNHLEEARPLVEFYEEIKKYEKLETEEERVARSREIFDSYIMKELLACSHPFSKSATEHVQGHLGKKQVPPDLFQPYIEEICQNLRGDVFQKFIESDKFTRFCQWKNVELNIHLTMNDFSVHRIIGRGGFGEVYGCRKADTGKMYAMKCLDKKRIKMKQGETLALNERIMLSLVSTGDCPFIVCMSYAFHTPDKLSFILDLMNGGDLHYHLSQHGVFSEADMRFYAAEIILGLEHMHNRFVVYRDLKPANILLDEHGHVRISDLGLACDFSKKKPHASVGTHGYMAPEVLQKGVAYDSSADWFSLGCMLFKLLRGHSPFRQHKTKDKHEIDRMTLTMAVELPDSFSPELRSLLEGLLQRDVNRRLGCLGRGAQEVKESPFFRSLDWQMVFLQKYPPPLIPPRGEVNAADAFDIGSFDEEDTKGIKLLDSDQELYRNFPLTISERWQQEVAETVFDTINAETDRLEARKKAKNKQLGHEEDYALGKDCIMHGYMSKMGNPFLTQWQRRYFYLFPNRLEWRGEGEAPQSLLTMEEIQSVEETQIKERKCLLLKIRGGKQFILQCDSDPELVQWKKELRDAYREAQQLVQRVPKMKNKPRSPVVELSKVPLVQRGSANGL

One may read the inhibition as the drop in the measured response relative to a control, in per cent. In the case of `Cc1ccccc1NC(=O)C1(C)Cc2ccccc2C(=O)O1` (stereo not drawn), the percent of DMSO control GFP in assay [1] is 100% (inactive). Besides, the values for the GFP response vs DMSO in [2] and in [4] were 103% (inactive) and 131% (inactive), respectively. Besides, the percent response of DMSO control in assay [3] is 92.9% (inactive). For the same compound, in assay [5], the GFP response, % of DMSO is 101% (inactive). The compound also showed a double positive events in [6] of 61.4%. The vesicle binding response in assay [6] was 161% (inactive). The inhibition was 10.5% (inactive) in [7], 29.5% (inactive) in [11] and -4% (inactive) in [15]. The superoxide response (% of plate) in assay [8] was 96.3% (inactive). Besides, the aptamer binding inhibition in [9] was 1% (inactive). Besides, the results for the response in assay [10] and in [12] were -11% (inactive) and -1.4% (inactive), respectively. Besides, the binding (% of control) in [13] was 101% (inactive). Moreover, the efflux inhibition (fraction of control) in assay [14] is -0.28 (inactive). Besides, in assay [16], the differentiation response was 18.4% (inactive).

For the compound `O=C(OCC(O)C(O)COC(=O)c1ccccc1)c1ccccc1` (stereo not drawn), the percent of DMSO control GFP in [1] was 102% (inactive). Also, the GFP response vs DMSO in assay [2] was 105% (inactive); in [4], 106% (inactive). Besides, in assay [3], the percent response of DMSO control was 105% (inactive). In addition, the GFP response, % of DMSO in assay [5] is 107% (inactive). Also, the double positive events in assay [6] is 58.5%. Further, in assay [6], the vesicle binding response is 102% (inactive). Further, the inhibition in assay [7] was -10.5% (inactive); in [11] it was 2.63% (inactive); in [15], 2% (inactive). In addition, the superoxide response (% of plate) in assay [8] is 105% (inactive). Besides, the aptamer binding inhibition in assay [9] is -1% (inactive). The response in assay [10] is -4.55% (inactive); in [12], -5% (inactive). Besides, the binding (% of control) in assay [13] was 97.7% (inactive). Also, in [14], the efflux inhibition (fraction of control) is 0.17 (inactive). In addition, the differentiation response in [16] was -16.3% (inactive).

Consider `O=C(O)c1ccc(-c2ccc(O)c(F)c2)cc1`, for which, in assay [1], the percent of DMSO control GFP was 105% (inactive). Moreover, the GFP response vs DMSO in [2] is 105% (inactive); in assay [4] it was 98% (inactive). In addition, in [3], the percent response of DMSO control was 111% (inactive). For the same compound, the GFP response, % of DMSO in assay [5] was 102% (inactive). In assay [6], this compound came in with a double positive events of 60%. The vesicle binding response in assay [6] was 4700% (inactive). In addition, the inhibition in assay [7] was -1.49% (inactive); in assay [11] it was -6.99% (inactive); in [15], -1% (inactive). Also, the superoxide response (% of plate) in assay [8] was 96.3% (inactive). Further, the aptamer binding inhibition in assay [9] is -2% (inactive). For the same compound, the results for the response in [10] and in assay [12] were -5.66% (inactive) and 3.09% (inactive), respectively. The binding (% of control) in assay [13] is 97.9% (inactive). The efflux inhibition (fraction of control) in assay [14] is -0.17 (inactive). For the same compound, the differentiation response in assay [16] is -6.6% (inactive).

Turning to `COc1ccc(CCN=CC2=C(O)CC(C)(C)CC2=O)cc1`, the percent of DMSO control GFP in [1] is 109% (inactive). The GFP response vs DMSO in assay [2] is 106% (inactive); in assay [4], 91.4% (inactive). In assay [3], the percent response of DMSO control is 106% (inactive). Further, the GFP response, % of DMSO in [5] is 102% (inactive). For the same compound, the double positive events in [6] amounted to 62.4%. The vesicle binding response in assay [6] was 6690% (inactive). In addition, the values for the inhibition in [7], in assay [11] and in assay [15] were -2.53% (inactive), -11.8% (inactive) and 3% (inactive), respectively. Moreover, in assay [8], the superoxide response (% of plate) is 91.4% (inactive). The aptamer binding inhibition in assay [9] is -2% (inactive). Moreover, the response is -5.19% (inactive) in [10] and 2.74% (inactive) in assay [12]. The binding (% of control) in [13] was 101% (inactive). Also, the efflux inhibition (fraction of control) in [14] was 0.02 (inactive). Besides, the differentiation response in assay [16] was 1.22% (inactive).

These data come from PubChem BioAssay.
